{
  "source": "PubChem BioAssay (NCATS)",
  "key": {"[1]": {"test": "P-glycoprotein substrates identified in KB-8-5-11 adenocarcinoma cell line, qHTS therapeutic library screen (AID 1346987); also: nearly all actives have a fitted effect of over 65% in size; also: potency is read from the fitted curve at half-maximal effect", "conditions": "KB-8-5-11 (P-gp overexpressing) viability, CellTiter-Glo, 72 h; series mostly up to 44.5 µM", "in_short": "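P-gp-mediated resistance screen: KB-8-5-11 cells treated 72 h with compounds in dose-response. CellTiter-Glo viability.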"}, "[2]": {"test": "NS1 protein of Zika virus - qHTS assay to identify small molecule inhibitors in human HEK 293 cells (AID 1347053); also: nearly all actives have a fitted effect of over 55% in size", "conditions": "HEK293 ZIKV MR766 infection, NS1 TR-FRET, 24 h; series mostly up to 46.1 µM", "in_short": "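Following 20 h seeding, HEK 293 cells took compound, then 1 h later ZIKV MR766 (MOI = 0.5). Incubation ran 24 h at 37 C before TR-FRET detection of NS1; a drop in signal indicates inhibition.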"}, "[3]": {"test": "qHTS of pediatric cancer cell lines to identify multiple opportunities for drug repurposing: Primary screen for TC32 cells (AID 1347089); also: nearly all actives have a fitted effect of over 60% in size", "conditions": "TC32 Ewing sarcoma viability, CellTiter-Glo luminescence, 48 h; series mostly up to 45.8 µM", "in_short": "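qHTS, TC32, 48 h drug treatment, CellTiter-Glo luminescence as a proxy for metabolically active cells; primary top concentration 46 µM (MIPE 11-pt, NPC 8-pt); confirmatory 11-pt.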"}, "[4]": {"test": "qHTS of pediatric cancer cell lines to identify multiple opportunities for drug repurposing: Primary screen for DAOY cells (AID 1347090); also: nearly all actives have a fitted effect of over 55% in size", "conditions": "DAOY medulloblastoma viability, CellTiter-Glo luminescence, 48 h; series mostly up to 46 µM", "in_short": "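Eight- or eleven-point concentration series, 48 h treatment at 37 degrees C in growth media; readout CellTiter-Glo luminescence. Potency and efficacy were taken from the concentration-response curves.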"}},
  "note": "Results filed as inconclusive are left out. A call without a number means that no potency is given here. Values without a mark were called inactive. The source made the active and inactive calls. Calls follow the shape of the dose curve; as a rule, active = well fitted curve in the direction sought with a large enough effect; inconclusive = small, poorly fitted or top-dose-only effect, or another doubt; inactive = no such curve, though single readings can be large; an effect the other way counts as inactive or inconclusive. Where a SMILES comes first, the peptide text is derived from it. [ ]: non-standard residue; d: D form. ξ: configuration not given here. ξLac(3-iPr) = CC(C)CC(O)C(=O)O; NMeV = CN[CH](C(=O)O)C(C)C; βAla = NCCC(=O)O",
  "data": [
    {"smiles": "CC(C)C(CO)Nc1nc(Nc2cc(N)cc(Cl)c2)c2ncn(C(C)C)c2n1", "note": "(stereo unspecified)", "values": [
      {"measurement": "Potency", "setting": "[1]", "result": "7310 nM (active)"}
    ]},
    {"smiles": "C=CC(C)(O)CC/C=C(\\C)C(=O)OC1C(O)C(CO)OC(OC(=O)C23CCC(C)(C)CC2C2=CCC4C5(C)CCC(OC6OC(COC7OCC(OC(C)=O)C(O)C7OC7OC(COC(C)=O)C(O)C(O)C7O)C(O)C(O)C6O)C(C)(C)C5CCC4(C)C2(C)C(O)C3O)C1OC1OCC(OC2OCC(O)C(OC3OCC(O)C(O)C3O)C2O)C(O)C1O", "note": "(stereo unspecified)", "values": [
      {"measurement": "activity change, negative = cytotoxicity", "setting": "[1]", "result": "9.63% [at 5.11 µM]"}
    ]},
    {"smiles": "COC(=O)CCC(=O)OC[C@]1(C)CCC[C@@]2(C)C3CC[C@]4(C)C=CC3(CCC12)C4", "note": "(stereo partly specified)", "values": [
      {"measurement": "Potency", "setting": "[1]", "result": "inactive"}
    ]},
    {"smiles": "CN[C@H](C(=O)N[C@H](C(=O)N(C)[C@H](/C=C(\\C)C(=O)O)C(C)C)C(C)(C)C)C(C)(C)c1ccccc1", "values": [
      {"measurement": "Potency", "setting": "[1]", "result": "18.4 nM (active)"}
    ]},
    {"smiles": "CC1=CC(=O)C2C(C)(C)CCC[C@]2(C)[C@H]1CO", "note": "(stereo partly specified)", "values": [
      {"measurement": "Potency", "setting": "[1]", "result": "inactive"}
    ]},
    {"smiles": "OC[C@H]1O[C@@H](OCCc2ccc(O)cc2)[C@H](O[C@@H]2OC[C@](O)(CO)[C@H]2O)[C@@H](O)[C@@H]1O", "values": [
      {"measurement": "Potency", "setting": "[1]", "result": "inactive"}
    ]},
    {"smiles": "C#CCN(Cc1cc2c(=O)n(C)c(CN3CCN(C)CC3)nc2cc1Cl)c1ccc(C(=O)NCc2cccnc2)cc1", "values": [
      {"measurement": "Potency", "setting": "[1]", "result": "259 nM (active)"}
    ]},
    {"smiles": "O=C(O)COCCN1CCN([C@H](c2ccccc2)c2ccc(Cl)cc2)CC1", "values": [
      {"measurement": "Potency", "setting": "[1]", "result": "inactive"}
    ]},
    {"smiles": "CC(C)CC1OC(=O)C2CCCN2C(=O)CCNC(=O)C(Cc2ccccc2)NC(=O)C(C(C)C)N(C)C(=O)C(C(C)C)N(C)C1=O", "note": "(stereo unspecified) (cyclo([ξLac(3-iPr)][NMeV][NMeV]F[βAla]P); configuration not given here)", "values": [
      {"measurement": "Potency", "setting": "[1]", "result": "inactive"}
    ]},
    {"smiles": "CC(C)CN(C[C@@H](O)[C@H](Cc1ccccc1)NC(=O)O[C@@H]1CO[C@H]2OCC[C@H]21)S(=O)(=O)c1ccc(N)cc1", "values": [
      {"measurement": "Potency", "setting": "[1]", "result": "inactive"}
    ]},
    {"smiles": "O=C(NCc1ccc(F)cc1)C(=O)c1c[nH]c2ccccc12", "values": [
      {"measurement": "Potency", "setting": "[1]", "result": "inactive"}
    ]},
    {"smiles": "C[S+](CC[C@H](N)C(=O)[O-])C[C@H]1O[C@@H](n2cnc3c(N)ncnc32)[C@H](O)[C@@H]1O", "note": "(stereo partly specified)", "values": [
      {"measurement": "Potency", "setting": "[1]", "result": "inactive"}
    ]},
    {"smiles": "CCN1CCN(Cc2ccc(Nc3ncc(F)c(-c4cc(F)c5nc(C)n(C(C)C)c5c4)n3)nc2)CC1", "values": [
      {"measurement": "Potency", "setting": "[1]", "result": "4110 nM (active)"}
    ]},
    {"smiles": "C=CC1(C)CC(OC(=O)/C(C)=C\\COC(C)=O)C(C(=C)C(=O)O)C(O)C1C(=C)CO", "note": "(stereo unspecified)", "values": [
      {"measurement": "Potency", "setting": "[1]", "result": "inactive"}
    ]},
    {"smiles": "COc1ccc(-c2c(-c3cc(C(=O)O)ccn3)ncn2C)cc1", "values": [
      {"measurement": "Potency", "setting": "[1]", "result": "inactive"}
    ]},
    {"smiles": "O=C(OCC1=CC(O)C2C=CO[C@@H](O[C@@H]3O[C@H](CO)[C@@H](O)[C@H](O)[C@H]3O)C12)c1ccccc1", "note": "(stereo partly specified)", "values": [
      {"measurement": "Potency", "setting": "[1]", "result": "inactive"}
    ]},
    {"smiles": "COc1cc2c(cc1O)CC[C@H]1[C@@H]2CC[C@]2(C)[C@H](O)CC[C@@H]12", "values": [
      {"measurement": "Potency", "setting": "[1]", "result": "1300 nM (active)"}
    ]},
    {"smiles": "C[C@H](C(=O)NC1CCCC1)N(C(=O)Cn1nnc(-c2ccc3c(c2)OCO3)n1)C1CCCCC1", "values": [
      {"measurement": "Potency", "setting": "[1]", "result": "inactive"}
    ]},
    {"smiles": "CCC(C)C(=O)OC1CC(C)C=C2C=CC(C)C(CCC(O)CC(O)CC(=O)O)C21", "note": "(stereo unspecified)", "values": [
      {"measurement": "Potency", "setting": "[1]", "result": "inactive"}
    ]},
    {"smiles": "C[C@@H]1O[C@@H](O[C@@H]2[C@@H](O)[C@H](O[C@H]3[C@H](O[C@H]4CC[C@@]5(C)C(CC[C@]6(C)C5CC=C5[C@@H]7CC(C)(C)CC[C@]7(C(=O)O[C@@H]7O[C@H](CO)[C@@H](O)[C@H](O)[C@H]7O[C@@H]7O[C@@H](C)[C@H](O[C@@H]8O[C@@H](C)[C@H](O)[C@@H](O)[C@H]8O)[C@@H](O)[C@H]7O)CC[C@]56C)[C@@]4(C)CO)O[C@H](C(=O)O)[C@@H](O)[C@@H]3O)O[C@H](CO)[C@H]2O)[C@H](O)[C@H](O)[C@H]1O", "note": "(stereo partly specified)", "values": [
      {"measurement": "activity change, negative = cytotoxicity", "setting": "[1]", "result": "9.26% [at 9.29 µM]"}
    ]},
    {"smiles": "C[C@@H]1CC[C@]2(C(=O)O)CC[C@]3(C)C(=CCC4[C@@]5(C)CC[C@H](O)C(C)(C)C5C(O)C[C@]43C)[C@@H]2[C@]1(C)O", "note": "(stereo partly specified)", "values": [
      {"measurement": "Potency", "setting": "[1]", "result": "inactive"}
    ]},
    {"smiles": "NCc1c[nH]c(=S)n1[C@@H]1CCc2c(F)cc(F)cc2C1", "values": [
      {"measurement": "Potency", "setting": "[1]", "result": "inactive"}
    ]},
    {"smiles": "COc1cc(C(=O)NC2CCN(C)CC2)ccc1Nc1ncc2c(n1)N(C1CCCC1)CC(F)(F)C(=O)N2C", "values": [
      {"measurement": "Potency", "setting": "[1]", "result": "1160 nM (active)"}
    ]},
    {"smiles": "COC(=O)C1=C2Nc3ccccc3C23CCN2CCCC(C(C)O)(C1)C23", "note": "(stereo unspecified)", "values": [
      {"measurement": "Potency", "setting": "[1]", "result": "inactive"}
    ]},
    {"smiles": "COC(=O)N(C)c1c(N)nc(-c2nn(Cc3ccccc3F)c3ncccc23)nc1N", "values": [
      {"measurement": "Potency", "setting": "[1]", "result": "inactive"}
    ]},
    {"smiles": "CC(C)NCC(C(=O)N1CCN(c2ncnc3c2C(C)CC3O)CC1)c1ccc(Cl)cc1", "note": "(stereo unspecified)", "values": [
      {"measurement": "Potency", "setting": "[1]", "result": "inactive"}
    ]},
    {"smiles": "CCCN1CCC(c2cccc(S(C)(=O)=O)c2)CC1", "values": [
      {"measurement": "Potency", "setting": "[1]", "result": "inactive"}
    ]},
    {"smiles": "CCOC(=O)c1sc(NC(=O)[C@H](C(C)C)n2c(=O)[nH]c3ccccc3c2=O)nc1C", "values": [
      {"measurement": "Potency", "setting": "[1]", "result": "inactive"}
    ]},
    {"smiles": "COc1cc2nc(N3CCCC3)nc(NCCCCCN3CCCC3)c2cc1OC", "values": [
      {"measurement": "Potency", "setting": "[1]", "result": "inactive"}
    ]},
    {"smiles": "CC(O)CCC1C(CO[C@@H]2O[C@H](CO)[C@@H](O)[C@H](O)[C@H]2O)CC(O)CC1(C)C", "note": "(stereo partly specified)", "values": [
      {"measurement": "Potency", "setting": "[1]", "result": "inactive"}
    ]},
    {"smiles": "COC(=O)CC1CC(c2ccc(O)cc2)=NO1", "note": "(stereo unspecified)", "values": [
      {"measurement": "Potency", "setting": "[1]", "result": "inactive"}
    ]},
    {"smiles": "COc1cc(Nc2nc3c(s2)CCCC3c2ccc(F)cc2)ccc1-n1cnc(C)c1", "note": "(stereo unspecified)", "values": [
      {"measurement": "Potency", "setting": "[1]", "result": "20600 nM (active)"}
    ]},
    {"smiles": "CC(C)c1nnc(-c2ccc(-c3ccccc3)nc2)n1-c1cccc2nonc12", "values": [
      {"measurement": "Potency", "setting": "[1]", "result": "inactive"}
    ]},
    {"smiles": "CNS(=O)(=O)c1ccccc1Nc1nc(Nc2ccc(N3CCN(C)CC3)cc2OC)ncc1Cl", "values": [
      {"measurement": "Potency", "setting": "[1]", "result": "651 nM (active)"}
    ]},
    {"smiles": "C=C[C@H]1CN2CC[C@H]1C[C@@H]2C(O)c1ccnc2ccc(OC)cc12", "note": "(stereo partly specified)", "values": [
      {"measurement": "Potency", "setting": "[1]", "result": "inactive"}
    ]},
    {"smiles": "Cc1ccc([N+](=O)[O-])cc1S(=O)(=O)N(C)/N=C/c1cnc2ccc(Br)cn12", "values": [
      {"measurement": "Potency", "setting": "[1]", "result": "231 nM (active)"}
    ]},
    {"smiles": "CCC(C)C(=O)O[C@H]1CCC=C2C=C[C@H](C)[C@H](CC[C@@H](O)C[C@@H](O)CC(=O)O)[C@H]21", "note": "(stereo partly specified)", "values": [
      {"measurement": "Potency", "setting": "[1]", "result": "inactive"}
    ]},
    {"smiles": "CCC(C(=O)O)c1ccc(N2Cc3ccccc3C2=O)cc1", "note": "(stereo unspecified)", "values": [
      {"measurement": "Potency", "setting": "[2]", "result": "inactive"},
      {"measurement": "outcome", "setting": "[3]", "result": "inactive"},
      {"measurement": "outcome", "setting": "[4]", "result": "inactive"}
    ]},
    {"smiles": "CC(C)CC(=O)O[C@@H]1OC=C(CO[C@@H]2O[C@H](CO)[C@@H](O)[C@H](O)[C@H]2O)[C@H]2[C@@H]3O[C@H]3[C@@](O)(CO)[C@@H]12", "values": [
      {"measurement": "Potency", "setting": "[1]", "result": "inactive"}
    ]}
  ]
}
